# PubChem BioAssay
# “And” between values parts separate entries of the source, which are not always exact repeats. Equal values may be shown once. Inconclusive results are not listed. The source made the active and inactive calls. Unless noted, how the calls were made is not given here.
# Columns and labels:
# [1] = system: Hepatitis C virus NS3 helicase; assay: HCV NS3 helicase inhibitors, primary screen, biochemical, fluorescence polarization, LOPAC1280 library (AID 687035; in the data active means inhibition above about 37%); conditions: Purified HCV NS3 helicase, Cy5-dT15 ssDNA binding fluorescence polarization; stronger effect = higher value; concentration not given here
# [2] = Cy5 fluorescence quenching or enhancement artefacts, artefact control for HCV NS3 helicase inhibitor project, biochemical, LOPAC1280 (AID 687037); conditions: Cy5-DNA-NS3h complex fluorescence interference counterscreen
# [3] = system: Aerobactin synthetase IucA (Klebsiella pneumoniae); assay: IucA aerobactin synthetase inhibitors, biochemical, Tocris library, absorbance (AID 1345561); conditions: purified IucA enzyme assay, absorbance (OD) read-out; stronger effect = lower value;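 tested at 8 µM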;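 further: 100% = enzyme without compound and 0% = no enzyme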
# [4] = sensitizers of A549 cells to miR-34 induction, primary screen, imaging, A549 dox-inducible miR-34, nuclei and caspase counts (AID 1347080;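 active means compounds whose cell count with miR-34 switched on is under 0.7 times the count with it off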); conditions: A549 miR-34 inducible, Hoechst nuclei count, 48 h
# [5] = phospholipid biosynthesis inhibitors in animal cells, primary screen, cell-based, LOPAC library, screen 4 (AID 1347384); conditions: phospholipid biosynthesis inhibition screen, at 10 µM
# [6] = viability rescue of complex I mutant cybrids, primary screen, cell-based, galactose medium, ATP luminescence (AID 1645843;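 active means z-score of at least 1.8 in each of two replicates, scored against plate mean and spread of sample wells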;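 further: positive z means more ATP and so rescue of galactose-driven cybrid death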); conditions: complex I mutant cybrid cells, 72 h, stronger effect = higher value
# [7] = survival rescue of mitochondrial mutant cells in low glucose, primary screen, MELAS cybrids, Rieske KO mouse fibroblasts, CellTiter-Glo (AID 1508586;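 active means mean z-score across replicates of 1.96 or higher in either the MELAS or the Rieske mutant cell line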;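 further: z relative to plate mean and SD of compound and empty wells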)
# [8] = liver-stage malaria parasite growth inhibition, primary screen, cell-based, HepG2, luciferase luminescence, HepG2 viability (AID 624349; in the data active means parasite load remaining mostly below about 12%, no sharp cut-off; inactive means mostly above about 10%;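 further: 100% = mean of DMSO negative control wells on the same plate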); conditions: P. berghei liver stage in HepG2, luciferase luminescence, concentration not given here; parasite load remaining: stronger effect = lower value; viability: measured here: HepG2 viability without parasites
# [9] = target: ATP-dependent translocase ABCB1 (Homo sapiens) (UniProt P08183); assay: MDR1 (ABCB1) efflux transporter inhibition, cell-based (AID 377; in the data active means fluorescence slope change above about 50%); conditions: MDR1-expressing cells, fluorescent substrate accumulation slope; stronger effect = higher value; concentration not given here
# Sequence of ATP-dependent translocase ABCB1 (Homo sapiens) (P08183 whole entry, looked up): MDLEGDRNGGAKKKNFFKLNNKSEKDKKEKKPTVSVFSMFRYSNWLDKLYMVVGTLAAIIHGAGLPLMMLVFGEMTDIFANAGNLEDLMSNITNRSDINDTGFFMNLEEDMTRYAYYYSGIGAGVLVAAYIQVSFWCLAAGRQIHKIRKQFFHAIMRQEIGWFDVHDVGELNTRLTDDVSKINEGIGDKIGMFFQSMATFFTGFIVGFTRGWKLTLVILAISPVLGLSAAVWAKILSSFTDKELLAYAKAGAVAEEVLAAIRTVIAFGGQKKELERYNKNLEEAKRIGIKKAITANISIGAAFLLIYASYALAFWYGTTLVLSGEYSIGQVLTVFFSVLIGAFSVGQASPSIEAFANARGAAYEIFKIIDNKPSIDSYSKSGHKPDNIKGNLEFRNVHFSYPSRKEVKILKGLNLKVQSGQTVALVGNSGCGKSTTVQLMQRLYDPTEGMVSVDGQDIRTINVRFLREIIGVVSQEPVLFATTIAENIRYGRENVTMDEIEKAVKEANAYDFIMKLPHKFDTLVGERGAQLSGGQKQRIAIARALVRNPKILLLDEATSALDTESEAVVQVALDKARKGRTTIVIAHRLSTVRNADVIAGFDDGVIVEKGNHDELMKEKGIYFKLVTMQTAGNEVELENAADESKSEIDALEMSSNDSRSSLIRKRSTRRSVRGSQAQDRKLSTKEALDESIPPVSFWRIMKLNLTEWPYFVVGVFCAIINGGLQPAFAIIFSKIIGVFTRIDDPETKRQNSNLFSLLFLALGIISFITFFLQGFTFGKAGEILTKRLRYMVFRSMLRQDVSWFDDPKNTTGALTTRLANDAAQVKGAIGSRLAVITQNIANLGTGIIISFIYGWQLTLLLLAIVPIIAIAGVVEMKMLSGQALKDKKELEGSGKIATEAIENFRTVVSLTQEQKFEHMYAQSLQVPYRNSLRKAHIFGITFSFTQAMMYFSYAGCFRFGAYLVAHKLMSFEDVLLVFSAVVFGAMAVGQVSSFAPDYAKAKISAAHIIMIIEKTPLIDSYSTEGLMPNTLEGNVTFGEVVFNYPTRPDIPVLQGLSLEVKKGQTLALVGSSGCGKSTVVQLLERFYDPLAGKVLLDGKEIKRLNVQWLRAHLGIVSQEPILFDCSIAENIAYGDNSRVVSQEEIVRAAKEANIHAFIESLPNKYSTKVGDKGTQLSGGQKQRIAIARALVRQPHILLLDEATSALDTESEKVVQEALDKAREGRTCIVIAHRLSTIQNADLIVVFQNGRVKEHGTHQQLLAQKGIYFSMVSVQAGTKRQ
# [10] = hESC survival regulators, cell-based (AID 493140); conditions: human embryonic stem cell survival screen; stronger effect = higher value;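 further: cells exposed to compounds for four days before counting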
# [11] = target: NAD(+) hydrolase SARM1 (Homo sapiens) (UniProt Q6SZW1); assay: SARM1 TIR NADase inhibitors, cell lysate, NAD-Glo luminescence (AID 1508614;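 active means compound whose remaining NAD level is above about 45 nM, limit read from the data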); conditions: SAM-TIR HEK293T lysate NADase, at 1 µM, stronger effect = higher value
# Sequence of NAD(+) hydrolase SARM1 (Homo sapiens) (Q6SZW1 whole entry, looked up, the tested form may be a part): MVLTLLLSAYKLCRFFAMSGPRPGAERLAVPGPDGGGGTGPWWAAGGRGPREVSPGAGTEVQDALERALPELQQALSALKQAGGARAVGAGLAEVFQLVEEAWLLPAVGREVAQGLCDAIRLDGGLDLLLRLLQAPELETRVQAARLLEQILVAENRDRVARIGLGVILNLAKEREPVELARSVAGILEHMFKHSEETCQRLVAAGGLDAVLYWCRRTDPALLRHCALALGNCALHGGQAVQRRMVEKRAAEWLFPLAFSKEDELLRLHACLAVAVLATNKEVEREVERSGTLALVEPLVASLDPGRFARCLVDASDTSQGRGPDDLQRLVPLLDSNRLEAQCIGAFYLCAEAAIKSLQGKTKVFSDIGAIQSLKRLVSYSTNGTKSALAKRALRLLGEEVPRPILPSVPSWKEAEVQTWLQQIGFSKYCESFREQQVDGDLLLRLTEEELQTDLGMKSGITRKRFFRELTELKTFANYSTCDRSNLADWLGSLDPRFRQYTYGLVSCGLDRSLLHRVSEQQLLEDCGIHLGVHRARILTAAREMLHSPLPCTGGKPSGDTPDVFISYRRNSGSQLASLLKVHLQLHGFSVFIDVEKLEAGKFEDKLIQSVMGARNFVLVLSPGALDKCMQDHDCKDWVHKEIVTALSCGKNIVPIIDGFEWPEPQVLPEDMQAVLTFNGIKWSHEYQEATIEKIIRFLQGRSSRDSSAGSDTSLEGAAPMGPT
# [12] = target: Mitogen-activated protein kinase 7 (Homo sapiens) (UniProt Q13164); assay: ERK5 transactivation activators in reporter cells, primary screen, cell-based, HTS (AID 1508626;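 active means luciferase signal above three times the same-plate solvent-only control wells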;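 further: luciferase driven by Gal4-ERK5 fusion binding five Gal4 sites before minimal TATA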); conditions: HeLa Gal4-ERK5 transactivation, 18 h, at 5 µM, stronger effect = higher value
# Sequence of Mitogen-activated protein kinase 7 (Homo sapiens) (Q13164 whole entry, looked up, the tested form may be a part): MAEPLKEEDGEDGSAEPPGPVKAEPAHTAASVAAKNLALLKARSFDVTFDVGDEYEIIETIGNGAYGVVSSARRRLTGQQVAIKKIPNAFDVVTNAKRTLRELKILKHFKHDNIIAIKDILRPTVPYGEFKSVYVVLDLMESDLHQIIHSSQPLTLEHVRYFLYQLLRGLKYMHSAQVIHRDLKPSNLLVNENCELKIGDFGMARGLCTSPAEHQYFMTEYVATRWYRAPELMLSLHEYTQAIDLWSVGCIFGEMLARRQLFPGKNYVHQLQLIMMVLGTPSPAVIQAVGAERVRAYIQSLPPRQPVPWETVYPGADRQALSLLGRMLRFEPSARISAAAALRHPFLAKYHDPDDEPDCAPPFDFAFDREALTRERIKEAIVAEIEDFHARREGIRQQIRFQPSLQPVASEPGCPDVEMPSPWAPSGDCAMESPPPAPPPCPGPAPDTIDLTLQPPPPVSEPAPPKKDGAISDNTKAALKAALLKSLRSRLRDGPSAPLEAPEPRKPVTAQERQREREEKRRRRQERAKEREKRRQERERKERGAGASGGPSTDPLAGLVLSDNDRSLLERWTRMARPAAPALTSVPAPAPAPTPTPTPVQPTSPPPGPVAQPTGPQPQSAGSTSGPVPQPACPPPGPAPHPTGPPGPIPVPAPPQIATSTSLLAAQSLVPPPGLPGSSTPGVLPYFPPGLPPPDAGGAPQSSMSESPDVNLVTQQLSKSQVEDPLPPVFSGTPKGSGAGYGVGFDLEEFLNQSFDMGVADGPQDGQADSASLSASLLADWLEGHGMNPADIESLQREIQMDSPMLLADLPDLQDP
# [13] = circadian clock period modulators, cell-based, LOPAC library, luminescence reporter (AID 2774); conditions: circadian reporter cells, at 7 µM, actives lie on both sides;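 further: values are relative to mean of DMSO wells on each plate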
# [14] = inhibitors of Cryptococcus chitosan production, flow cytometry, Cibacron Brilliant Red staining (AID 1347148); conditions: Cryptococcus neoformans chitosan, stronger effect = lower value; at 10 µM unless noted;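 further: compound exposure lasted three days at 37 degrees C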
# [15] = kinase inhibitors against Plasmodium liver-stage infection, cell-based, known kinase inhibitor set, luminescence, hepatoma host viability (AID 624392); conditions: Plasmodium liver stage in hepatoma cells, luciferase luminescence, concentration not given here; liver cell % of control: measured here: host liver cell viability; parasite % of control: stronger effect = lower value;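 further: infected cells incubated roughly two days before readout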
# [16] = stronger effect = lower value, cell number ratio, induced over uninduced
# [17] = measured here: relative caspase fold change +Dox/-Dox
# [18] = measured here: total cells with miR-34 induction, stronger effect = lower value
# [19] = measured here: total cells without miR-34 induction
# [20] = MELAS cybrid survival, CellTiter-Glo 48 h, stronger effect = higher value
# [21] = Rieske KO mouse fibroblast survival, CellTiter-Glo 72 h
smiles,measurement,setting,value
CCCCCCCCc1ccc(-c2ccc(C(=O)O)cc2)cc1,inhibition,[1],0% (inactive)
same,fluorescence ratio (interference),[2],1 (inactive)
same,remaining activity,[3],95.4% (inactive)
same,fold change,[4]; [16],0.939 (inactive) and 0.915 (inactive)
same,fold change,[4]; [17],0.89 and 1.73
same,cell count,[4]; [18],8400 and 8360
same,cell count,[4]; [19],8950 and 9140
same,outcome,[5],inactive
same,z-score,[6],0.205 (inactive) and -0.145 (inactive)
O=S(=O)(c1ccccc1)N(CC(F)(F)F)c1ccc(C(O)(C(F)(F)F)C(F)(F)F)cc1,remaining activity,[3],101% (inactive)
same,fold change,[4]; [16],0.946 (inactive) and 1.36 (inactive) and 0.863 (inactive)
same,fold change,[4]; [17],0.813 and 0.647 and 1.59
same,cell count,[4]; [18],5490 and 6260 and 4300
same,cell count,[4]; [19],5810 and 4590 and 4980
same,z-score,[7]; [20],-0.346 (inactive)
same,z-score,[7]; [21],-0.159
same,z-score,[6],-0.605 (inactive)
Nc1nc2c(cnn2CCc2ccccc2)c2nc(-c3ccco3)nn12,inhibition,[1],0% (inactive)
same,fluorescence ratio (interference),[2],1 (inactive)
same,remaining activity,[3],107% (inactive)
same,fold change,[4]; [16],0.995 (inactive) and 1.05 (inactive)
same,fold change,[4]; [17],1.09 and 1.04
same,cell count,[4]; [18],10300 and 7560
same,cell count,[4]; [19],10400 and 7200
same,outcome,[5],inactive
same,z-score,[6],0.15 (inactive) and -0.35 (inactive)
CN/C(=C/[N+](=O)[O-])NCCSCc1ccc(CN(C)C)o1,parasite load remaining,[8],43.4% (inactive) and 51.6% (inactive)
same,viability,[8],47.5% and 107%
same,remaining activity,[3],114% (inactive)
same,fold change,[4]; [16],0.9 (inactive) and 0.849 (inactive) and 0.891 (inactive)
same,fold change,[4]; [17],0.927 and 0.503 and 1.27
same,cell count,[4]; [18],8480 and 7980 and 9140
same,cell count,[4]; [19],9410 and 10300
same,z-score,[7]; [20],-0.0746 (inactive) and -0.291 (inactive)
same,z-score,[7]; [21],-0.171 and 0.538
same,z-score,[6],-0.09 (inactive) and 0.3 (inactive)
CN1CCc2cccc3c2[C@H]1Cc1ccc(O)c(O)c1-3,fluorescence slope change,[9],65.8% (active)
same,survival,[10],6.58 (inactive)
same,parasite load remaining,[8],7.04% (inactive) and 82% (inactive) and 31.2% (inactive)
same,viability,[8],42.7% and 84.6% and 138%
same,remaining activity,[3],113% (inactive)
same,fold change,[4]; [16],0.946 (inactive) and 0.949 (inactive) and 0.917 (inactive)
same,fold change,[4]; [17],0.839 and 1.17 and 0.734
same,cell count,[4]; [18],7920 and 7790 and 8530
same,cell count,[4]; [19],8370 and 8210 and 9300
same,z-score,[7]; [20],0.207 (inactive) and -0.194 (inactive)
same,z-score,[7]; [21],0.641 and 0.16
same,remaining NAD,[11],53 nM (active)
same,luciferase signal,[12],48 AU (inactive)
same,z-score,[6],-1.04 (inactive) and -2.25 (inactive)
CCCn1c(=O)c(C)cn2nc(N)nc12,inhibition,[1],-2% (inactive)
same,fluorescence ratio (interference),[2],1 (inactive)
same,remaining activity,[3],123% (inactive)
same,fold change,[4]; [16],0.963 (inactive) and 0.912 (inactive)
same,fold change,[4]; [17],2.19 and 0.621
same,cell count,[4]; [18],10000 and 9600
same,cell count,[4]; [19],10400 and 10500
same,outcome,[5],inactive
same,z-score,[6],0.8 (inactive) and -0.21 (inactive)
Cc1ccc2c(c1)C(=O)C1(O)CCN(c3ccccc3)C1=N2 (stereo not drawn),remaining activity,[3],119% (inactive)
same,fold change,[4]; [16],0.944 (inactive) and 1.14 (inactive) and 0.93 (inactive)
same,fold change,[4]; [17],1.39 and 0.747 and 0.79
same,cell count,[4]; [18],2140 and 6710 and 5140
same,cell count,[4]; [19],2270 and 5900 and 5530
same,z-score,[6],0.035 (inactive)
COc1ccc2c(c1)c(CC(=O)N1CCOCC1)c(C)n2C(=O)c1ccc(Cl)cc1,period change,[13],-0.115 h (inactive)
same,survival,[10],105 (inactive)
same,remaining activity,[3],123% (inactive)
same,fold fluorescence,[14],2.56 (active)
same,z-score,[7]; [20],-0.237 (inactive)
same,z-score,[7]; [21],-0.286
same,z-score,[6],-0.295 (inactive)
Nc1ncnc2n[nH]c(Nc3ccc(F)cc3)c12,parasite load remaining,[8],34.8% (inactive)
same,viability,[8],85.8%
same,inhibition,[1],-5% (inactive)
same,fluorescence ratio (interference),[2],1 (inactive)
same,remaining activity,[3],105% (inactive)
same,z-score,[7]; [20],-0.494 (inactive)
same,z-score,[7]; [21],0.733
same,z-score,[6],0.375 (inactive) and 0.16 (inactive)
Brc1c(Br)c(Br)c2n[nH]nc2c1Br,parasite load remaining,[8],65.4% (inactive)
same,viability,[8],173%
same,liver cell % of control,[15],96.1%
same,parasite % of control,[15],91.6% (inactive)
same,inhibition,[1],-6% (inactive)
same,fluorescence ratio (interference),[2],1 (inactive)
same,remaining activity,[3],108% (inactive)
same,fold change,[4]; [16],1.03 (inactive) and 1.02 (inactive)
same,fold change,[4]; [17],1.41 and 1.13
same,cell count,[4]; [18],10300 and 7940
same,cell count,[4]; [19],9970 and 7790
same,outcome,[5],inactive
same,z-score,[6],-0.92 (inactive) and -0.58 (inactive)
c1ccc(C(NCCNC(c2ccccc2)c2ccccc2)c2ccccc2)cc1,inhibition,[1],-4% (inactive)
same,fluorescence ratio (interference),[2],1 (inactive)
same,remaining activity,[3],112% (inactive)
same,fold change,[4]; [16],0.972 (inactive) and 0.853 (inactive)
same,fold change,[4]; [17],0.809 and 1.79
same,cell count,[4]; [18],5830 and 5710
same,cell count,[4]; [19],5990 and 6700
same,outcome,[5],inactive
same,z-score,[6],-1.29 (inactive) and -0.705 (inactive)
C/C(=C\c1ccc(C(=O)O)cc1)c1ccc2c(c1)C(C)(C)CCC2(C)C,period change,[13],0.4 h (inactive)
same,survival,[10],85.2 (inactive)
same,inhibition,[1],0% (inactive)
same,cell count,[4]; [18],6410 and 5680 and 8680
same,cell count,[4]; [19],6200 and 5870 and 8620
same,outcome,[5],inactive
same,z-score,[6],1.45 (inactive) and 1.6 (inactive)
Clc1ccc2c(c1)N=C(N1CCNCC1)c1ccccc1N2,inhibition,[1],-2% (inactive)
same,fluorescence ratio (interference),[2],1 (inactive)
same,remaining activity,[3],102% (inactive)
same,fold change,[4]; [16],1.02 (inactive) and 0.994 (inactive)
same,fold change,[4]; [17],1.15 and 0.797
same,cell count,[4]; [18],7100 and 7380
same,cell count,[4]; [19],6990 and 7420
same,outcome,[5],inactive
same,z-score,[6],-0.785 (inactive) and -0.84 (inactive)
Cc1cccc(/C=C/c2ccccc2)n1,period change,[13],0.01 h (inactive)
same,inhibition,[1],0% (inactive)
same,fluorescence ratio (interference),[2],1 (inactive)
same,remaining activity,[3],108% (inactive)
same,fold change,[4]; [16],0.995 (inactive) and 0.915 (inactive)
same,fold change,[4]; [17],1.79 and 0.591
same,cell count,[4]; [18],9190 and 8490
same,cell count,[4]; [19],9240 and 9280
same,outcome,[5],inactive
same,z-score,[6],1.12 (inactive) and 0.09 (inactive)
